# The whole screen tested about 52,000 compounds, of which about 4,300 (8.3%) were called active. What follows is part of a selection rich in actives, with near analogues and random picks from the rest. Unmarked numbers belong to inactive results. No stated cut-off is given here; in the data, active means survival mostly below about 52% (no sharp cut-off); inactive means mostly above about 56%.
# Test system: DeltatarO mutant
# Assay: S. aureus survival, RN4220 and DeltatarO strains – OD600, teichoic acid synthesis inhibitors, primary screen (AID 463173)
# Conditions: S. aureus RN4220 wild type/DeltatarO growth, OD600, 18 h, hits give low values, screened at 18.75 µg/mL (by protocol)
row,SMILES,survival
1,Cc1ccc(-c2nc3sc(CCNC(=O)c4ccc(Br)o4)c(C)n3n2)cc1,84%
2,CCN1C(=O)c2ccccc2Sc2ccc(NC(=O)Nc3ccccc3OC)cc21,61%
3,CCc1ccc(NC(=O)C(=O)NCCc2sc(-c3ccc(OC)c(OC)c3)nc2C)cc1,78%
4,COc1ccc(-c2cc(C(=O)NCc3ccc(F)cc3)no2)cc1,178%
5,Cc1ccccc1-c1nnc(SCC(=O)N(C)C2CCCCC2)o1,67%
6,Cc1ccc(CCNC(=O)c2ccc3c(=O)n(-c4ccccc4)c(=O)[nH]c3c2)cc1,86%
7,C=C(C)Cn1c(=O)c2c(nc3n2CCN3c2cc(C)cc(C)c2)n(C)c1=O,81%
8,CCOC(=O)c1c(C)[nH]c(C)c1S(=O)(=O)N1CCC(C(=O)N2CCN(c3ccccc3)CC2)CC1,90%
9,CCc1ccc(Nc2ncnc3c2cnn3-c2cc(Cl)ccc2C)cc1,77%
10,Cc1nn(-c2ccccc2)c2sc(C(=O)N3CCOCC3)cc12,89%
11,Cc1ccccc1Nc1c(-c2ccccc2)nc2cccc(C)n12,98%
12,O=C(Nc1ccccc1F)C(Cc1ccccc1)n1cccc1 (configuration not stated),77%
13,Cn1c(=O)c2c(nc(SCC(=O)Nc3ccc(F)cc3)n2Cc2ccc(Cl)cc2)n(C)c1=O,31% (active)
14,O=C(Nc1ccc(S(=O)(=O)N2CCC(c3nc4ccccc4s3)CC2)cc1)c1ccccc1,104%
15,CCN1CCN(c2nnc(-n3cccc3C(=O)NCc3ccccc3OC)s2)CC1,46% (active)
16,CCOc1ccc(CNC(=O)C2Cc3ccccc3N2C(=O)CC)cc1OC (configuration not stated),78%
17,CCSc1nsc(NC(=O)Nc2cccc(F)c2)n1,1% (active)
18,CCn1c(SCC(=O)c2ccc(Br)cc2)nnc1-c1ccncc1,99%
19,COc1ccc(C)cc1Nc1cc(C)nc(C)n1,66%
20,CCOC(=O)c1c(NC(=O)CCCOc2ccc(Cl)cc2)sc2c1CCC2,17% (active)
21,Cc1cccc(C(=O)NCC(=O)OCc2cc(=O)n3nc(C)sc3n2)c1,82%
22,CCOc1ccccc1CNC(=O)c1cnn(-c2ccc(C)cc2)c1-n1cccc1,37% (active)
23,CC(=O)Nc1ccccc1-c1nc2ccccc2n(CC(=O)Nc2cccc(C(F)(F)F)c2)c1=O,45% (active)

row,SMILES,survival
1,COc1ccc(NC(=O)c2cc(-c3ccccc3O)no2)cc1,69%
2,CC(C)(C)c1ccc(OCCn2cc(C(=O)c3ccco3)c3ccccc32)cc1,35% (active)
3,COc1cc(NC(=O)CCCSc2nc(-c3ccco3)cc(C(F)(F)F)n2)cc(OC)c1OC,38% (active)
4,COCCCNC(=O)CSc1nc2cc3c(cc2c(=O)n1CCCC(=O)NCc1ccc(OC)cc1)OCO3,83%
5,CC(C)N(Cc1ccccc1)C(=O)CCS(=O)(=O)c1cc2c(cc1Cl)NC(=O)CO2,103%
6,Cc1cc(N2CCCCC2)nc2ccc(NC(=O)/C=C/c3ccccc3OC(C)C)cc12,73%
7,COc1ccc(NC(=O)C2CCCN2S(=O)(=O)c2ccc3nc(-c4ccccc4)[nH]c3c2)cc1 (configuration not stated),77%
8,Cc1ccc2nc(NC(=O)c3cc(=O)c4cc(C)c(C)cc4o3)sc2c1,54%
9,Cc1cc(OC(C)C(=O)N2CCC(c3nc4ccccc4o3)CC2)ccc1Cl (configuration not stated),57%
10,Cc1ccc(-c2nc(S(=O)(=O)c3ccc(C)cc3)c(N3CCN(c4ccccc4)CC3)o2)cc1,97%
11,CC(=O)c1ccc(NS(=O)(=O)c2cnc(N)nc2)cc1,6% (active)
12,Cc1ccccc1CSc1cn(CC(=O)N2CCCCC2)c2ccccc12,71% (active)
13,CCOC(=O)c1c(NC(=O)c2cc(Cl)ccc2Cl)sc2c1CCCC2,72%
14,COc1ccc(OCC2c3cc(OC)c(OC)cc3CCN2C(=O)c2ccc(F)cc2)cc1 (configuration not stated),94%
15,Cc1ccc(C(C)C)c(OCC(O)CN2CCN(c3ccccc3F)CC2)c1 (configuration not stated),-5% (active)
16,O=C(CSc1nc2c(c(=O)[nH]1)CN(Cc1ccc3c(c1)OCO3)CC2)Nc1ccc(F)cc1,75%
17,CN1CCN(C(=O)/C(=C/c2cccs2)NC(=O)c2cccs2)CC1,74%
18,CS(=O)(=O)c1ccc2nc(NC(=O)CN3C(=O)c4ccccc4C3=O)sc2c1,85%
19,COc1cccc(/C=C(\C#N)c2nc3ccc(C)cc3[nH]2)c1,46%
20,COc1ccc(C(=O)Nc2cccc(-c3cn4ccsc4n3)c2)c(OC)c1,70%
21,Cc1ccc(C(=O)Nc2ccc(-n3c(C)nc4ccccc4c3=O)cc2)cc1[N+](=O)[O-],117%
22,Cc1ccccc1-n1nc(CO)c(C(=O)NCc2cccs2)n1,79%
23,CCOC(=O)c1c(NC(=O)c2cc(C(C)C)on2)sc(C(C)=O)c1C,123%

row,SMILES,survival
1,COc1ccc(-c2nc(CSCC(=O)NCCc3ccccc3)c(C)o2)cc1,86%
2,Cc1nn(-c2ccccc2)c(Cl)c1C(N)=O,73%
3,Cc1ccc(-c2nc3c(cnn3-c3ccccc3)c(=O)n2-c2ccc(Cl)cc2)cc1,44% (active)
4,COc1ccc(CCCN=C(N)N)cc1Cl,105%
5,Cc1cn(C)c(CC(=O)N2CCN(c3ccccc3F)CC2)c1C(=O)O,89%
6,COC(=O)c1ccccc1NC(=O)[C@H]1O[C@@H]2OC(C)(C)O[C@@H]2[C@H]2OC(C)(C)O[C@H]21,95%
7,COc1cccc(Nc2ccc3cc(S(=O)(=O)N4CCC(C)CC4)ccc3n2)c1,88%
8,O=C(CSc1nccn1C1CCCC1)Nc1ccc(C(F)(F)F)cc1,101%
9,O=C(c1cccn1-c1nnc(N2CCCCC2)s1)N1CCN(c2ccccc2)CC1,0% (active)
10,CN(C)S(=O)(=O)c1ccc2c(c1)N(CC(=O)NCc1ccccc1)C(=O)C1CCCCN21 (configuration not stated),67%
11,Cc1cccc(N2CCN(C(=O)C3CCCN(C(=O)c4cc5sccc5n4C)C3)CC2)c1C (configuration not stated),53% (active)
12,CCn1c(CNc2ccc(C)cc2)nnc1SCc1ccccc1,115%
13,Cc1ccc(COc2ccc(-c3cc(C(F)(F)F)n4nc(C)cc4n3)cc2)cc1,137%
14,CCN1CCN(c2cc(C)c3cc(NC(=O)/C=C/c4ccc(OCCC(C)C)cc4)ccc3n2)CC1,112%
15,Cc1cc(C)cc(OCCCn2c(CCNC(=O)C3CCCCC3)nc3ccccc32)c1,35%
16,CC(C)c1ccc(C(=O)Nc2cccc3cccnc23)cc1,-1% (active)
17,COc1ccc(Oc2c(C(F)(F)F)oc3c(CN4CCCC(C)C4)c(O)ccc3c2=O)cc1 (configuration not stated),68%
18,COc1cc(CNc2ccc3c(c2)ncn3C(C)C)cc(OC)c1OC,64%
19,CCOc1ccc(C(=O)c2cn(CC(=O)Nc3ccc(OC)cc3)c3cc4c(cc3c2=O)OCO4)cc1,69%
20,CC(C)c1ccc(NC(=O)C2CCN(C(=O)c3ccc(F)cc3)CC2)cc1,61%
21,COC(=O)c1c(SC)nc2ccccc2c1OCc1ccc(Cl)cc1,92%
22,CC1=C(C(=O)Nc2ccc(C)cc2C)C(c2ccccc2C)n2ncnc2N1 (configuration not stated),100%
23,Cc1ccc(-c2noc(CSc3nnc(C)n3-c3ccc(F)cc3)n2)cc1,61%

row,SMILES,survival
1,O=c1[nH]nc(-c2ccccc2)c2cc3c(=O)[nH]nc(-c4ccccc4)c3cc12,100%
2,COc1ccc(-c2cc(C(=O)NCc3ccc(F)cc3)c3c(-c4ccc(F)cc4)[nH]nc3n2)cc1OC,72%
3,COc1ccc(Cn2nnc3c(=O)[nH]c(C4CCCN(C(=O)c5ccc(C)cc5)C4)nc32)cc1 (configuration not stated),107%
4,O=C(CCn1c(=O)c2sccc2n(Cc2cccc(F)c2)c1=O)NCc1ccc2c(c1)OCO2,97%
5,COC(=O)c1ccccc1NC(=O)CN1C(=O)COc2ccc(Cl)cc21,38% (active)
6,CC(=O)c1ccc(NC(=O)COc2ccccc2-c2nc(-c3ccc(C)cc3)no2)cc1,57%
7,Cc1ccc(S(=O)(=O)Nc2cccc(-c3ccc(N4CCCCC4)nn3)c2)s1,76%
8,O=C(Cn1c(=O)ccc2cc(S(=O)(=O)N3CCCC3)ccc21)Nc1ccccc1,57%
9,COc1ccc(OC)c(Nc2ncc3c(n2)CCN(Cc2cc(OC)c(OC)c(OC)c2)C3)c1,81%
10,CC(C)CCNC(=O)c1cccc(Nc2nc3ccccc3n3nnnc23)c1,39% (active)
11,CC(C)CC(=O)Nc1nnc(S(=O)(=O)N2c3ccccc3CC2C)s1 (configuration not stated),75%
12,Cc1ccccc1C(=O)Nc1ccc2oc(-c3ccc(Cl)c(Cl)c3)nc2c1,64%
13,Cc1ccc(CNC(=O)c2nc(SCc3cccc(C)c3)ncc2Cl)cc1,117%
14,NC(=O)c1ccccc1NC(=O)Cn1nc(Cc2cccnc2)c2ccccc2c1=O,71%
15,Cc1ccc(Nc2c(-c3cccnc3)nc3ccc(Br)cn23)cc1,80%
16,Cc1ccc(OCc2ccc(-c3nc(C#N)c(N4CCC(C)CC4)o3)o2)cc1,58%
17,COc1ccc(Br)cc1CNC(=O)c1cnc2sc(N3CCCC3)nn2c1=O,98%
18,Cc1ccc(S(=O)(=O)c2nnn3c2nc(N2CCCCC2)c2sccc23)cc1,104%
19,CC(C)Cn1c(/C=C/c2ccc(F)cc2)nc2ccccc21,-4% (active)
20,O=C(c1ccc2c(c1)N(Cc1ccc(F)cc1)C(=O)c1ccccc1S2(=O)=O)N1CCN(Cc2ccccc2)CC1,72%
21,CCOC(=O)N1CCC(NC(=O)c2ccc3c(c2)N(Cc2ccc(F)cc2)C(=O)c2ccccc2S3=O)CC1 (configuration not stated),58%
22,COc1ccc(NC(=O)c2nc(SCc3ccccc3F)ncc2Cl)cc1,73%
23,CCCCc1nn2c(=O)cc(COC(=O)c3ccc(NC(=O)C(CC)CC)cc3)nc2s1,94%
